From PubChem BioAssay (NCI)
Values joined by “and” are separate entries in the source; they are usually repeats but may differ in a detail not shown here. Equal values may be shown once. The panel holds about 83,000 compounds, 20% with a hit somewhere; the sample as a whole holds those more often.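 The test compound was applied at a single concentration to cells in 96-well plates for 48 hours, and percent growth was recorded.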 Active and inactive are the calls of the source. Rule for the calls: active = growth percent below 10; inactive = the rest.

How the values were obtained:
Experiment in all cases: NCI-60 one-dose screen, 48 h (100 = growth as untreated, 0 = no growth, -100 = all killed)
SR leukemia = details: 10 µM unless noted
RPMI-8226 leukemia = details: 10 µM
OVCAR-8 ovarian = details: 10 µM
OVCAR-5 ovarian = details: 10 µM
OVCAR-4 ovarian = details: 10 µM
SK-OV-3 ovarian = details: 10 µM
IGROV1 ovarian = details: 10 µM
OVCAR-3 ovarian = details: 10 µM
HS 578T breast = details: 10 µM
NCI/ADR-RES ovarian = details: 10 µM

Measured: growth

O=[N+]([O-])C1=C(c2ccccc2)SC=C(c2ccccc2)S1
active: SR leukemia 6.09%
inactive: RPMI-8226 leukemia 48.6% | OVCAR-8 ovarian 71.4% | OVCAR-5 ovarian 113% | OVCAR-4 ovarian 87.4% | SK-OV-3 ovarian 79.4% | IGROV1 ovarian 76.3% | OVCAR-3 ovarian 73.6% | HS 578T breast 85.7% | NCI/ADR-RES ovarian 78.1%

N=S(c1ccccc1[N+](=O)[O-])c1ccccc1[N+](=O)[O-]
inactive: RPMI-8226 leukemia 72.8% | OVCAR-8 ovarian 96.8% | OVCAR-5 ovarian 69.6% | OVCAR-4 ovarian 38.4% | SK-OV-3 ovarian 87.2% | IGROV1 ovarian 53.9% | HS 578T breast 96.7% | NCI/ADR-RES ovarian 90.4%
active: OVCAR-3 ovarian -58.8%

COc1cccc2c1C(=O)c1c(O)c3c(c(O)c1C2=O)C[C@@](O)(C(C)=O)C[C@@H]3OC1CC(N)C(O)C(C)O1 (stereo partly specified)
inactive: NCI/ADR-RES ovarian 23.9%
active: SR leukemia -25.4% | RPMI-8226 leukemia -23.9% | OVCAR-5 ovarian -12.3% | OVCAR-4 ovarian -3.17% | SK-OV-3 ovarian 5.5% | IGROV1 ovarian -29% | OVCAR-3 ovarian -1.56% | HS 578T breast -69%

CN(C)C(=S)SC(=S)N(C)C
inactive: SR leukemia 42.6% and 52.1% | RPMI-8226 leukemia 62.7% | OVCAR-8 ovarian 107% and 96.6% | OVCAR-5 ovarian 106% and 108% | OVCAR-4 ovarian 72.9% and 32.9% | SK-OV-3 ovarian 115% and 110% | IGROV1 ovarian 96.2% and 94.3% | OVCAR-3 ovarian 98.8% and 96.2% | HS 578T breast 106% and 102% | NCI/ADR-RES ovarian 104% and 101%

OCC1OC(n2cnc3c(=S)nc[nH]c32)C(O)C1O (stereo unspecified)
inactive: SR leukemia 112% and 37.9% | RPMI-8226 leukemia 108% and 31.6% | OVCAR-8 ovarian 47.3% | OVCAR-5 ovarian 57% and 85.1% | OVCAR-4 ovarian 91.5% and 46.9% | SK-OV-3 ovarian 113% | IGROV1 ovarian 85.4% | OVCAR-3 ovarian 113% and 47% | HS 578T breast 89.5% and 62.7% | NCI/ADR-RES ovarian 102% and 46.5%

CCCCCCCCCCCCCCCCCCOCC(COP(=O)([O-])OCC[N+](C)(C)C)OC (stereo unspecified)
inactive: SR leukemia 48.1% | RPMI-8226 leukemia 33.1% | OVCAR-4 ovarian 109% | SK-OV-3 ovarian 81.8% | IGROV1 ovarian 11.8% | OVCAR-3 ovarian 95.9% | NCI/ADR-RES ovarian 107%
active: OVCAR-5 ovarian -61.3%

O=C(/C=C/c1cccnc1)c1ccccc1
inactive: SR leukemia 14.5% | RPMI-8226 leukemia 54.1% | OVCAR-8 ovarian 83.8% | OVCAR-5 ovarian 91.3% | OVCAR-4 ovarian 91.7% | SK-OV-3 ovarian 103% | IGROV1 ovarian 96.5% | OVCAR-3 ovarian 85.8% | NCI/ADR-RES ovarian 86%

CC(C)(C)CC(C)(C)c1ccc(OCCO)cc1
inactive: SR leukemia 85.5% | RPMI-8226 leukemia 124% | OVCAR-8 ovarian 108% | OVCAR-5 ovarian 111% | OVCAR-4 ovarian 124% | SK-OV-3 ovarian 116% | IGROV1 ovarian 108% | OVCAR-3 ovarian 116% | HS 578T breast 94.6% | NCI/ADR-RES ovarian 105%

O=C1C=CC(=CC=C2C=CN(CCCCCCCCCCCO)C=C2)C=C1
inactive: RPMI-8226 leukemia 11.9% | OVCAR-8 ovarian 22.7% | OVCAR-5 ovarian 55.4% | OVCAR-4 ovarian 35.4% | SK-OV-3 ovarian 45.4% | IGROV1 ovarian 41.2% | OVCAR-3 ovarian 30.2% | HS 578T breast 35.6% | NCI/ADR-RES ovarian 104%

CSC1SCC2C(=O)N(C)C(C(C)C)C(=O)OCC(NC(=O)c3cnc4ccccc4n3)C(=O)NC(C)C(=O)N(C)C1C(=O)N(C)C(C(C)C)C(=O)OCC(NC(=O)c1cnc3ccccc3n1)C(=O)NC(C)C(=O)N2C (stereo unspecified)
inactive: SK-OV-3 ovarian 15.5%
active: SR leukemia -37.7% | RPMI-8226 leukemia -30% | OVCAR-5 ovarian 2.94% | OVCAR-4 ovarian 1.22% | IGROV1 ovarian 0.149% | OVCAR-3 ovarian 5.79% | HS 578T breast -60.8% | NCI/ADR-RES ovarian 7.62%

O=C(/C=C/c1ccccn1)c1ccccc1
active: SR leukemia -15.7%
inactive: RPMI-8226 leukemia 25.4% | OVCAR-8 ovarian 28.9% | OVCAR-5 ovarian 81% | OVCAR-4 ovarian 47.2% | SK-OV-3 ovarian 108% | IGROV1 ovarian 46.1% | OVCAR-3 ovarian 17.3% | NCI/ADR-RES ovarian 35%

COc1c(O)cc2oc3cc(O)c(CC=C(C)C)c(O)c3c(=O)c2c1CC=C(C)C
inactive: RPMI-8226 leukemia 49.9% | OVCAR-8 ovarian 54.7% | OVCAR-4 ovarian 82.2% | SK-OV-3 ovarian 89% | IGROV1 ovarian 75% | OVCAR-3 ovarian 46.1% | HS 578T breast 73.3% | NCI/ADR-RES ovarian 38.6%
active: SR leukemia 7.13%

Clc1cc(Cl)c(Cl)nn1
inactive: SR leukemia 72% | RPMI-8226 leukemia 75.6% | OVCAR-8 ovarian 94.1% | OVCAR-5 ovarian 115% | OVCAR-4 ovarian 109% | SK-OV-3 ovarian 95.2% | IGROV1 ovarian 107% | OVCAR-3 ovarian 114% | HS 578T breast 101% | NCI/ADR-RES ovarian 107%
